Experimental data as given in PubChem BioAssay.
Activity calls are given as the source filed them. Unless noted, the rule behind the calls is not given here.

Columns and labels:
[1] = compounds altering circadian rhythm period length – cell-based, LOPAC library, luminescence reporter (AID 2774); conditions: circadian reporter cells, at 7 µM, actives lie on both sides;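 note: values are relative to mean of DMSO wells on each plate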
[2] = tested on: Hepatitis C virus NS3 helicase; experiment: blockers of NS3h binding to ssDNA – biochemical, fluorescence polarization, LOPAC1280 library, primary screen (AID 687035; in the data active = inhibition above about 37%); conditions: Purified HCV NS3 helicase, Cy5-dT15 ssDNA binding fluorescence polarization; stronger effect = higher value; concentration not given here
[3] = compounds altering Cy5-DNA-NS3h complex signal – biochemical, LOPAC1280, artefact control for HCV NS3 helicase inhibitor project (AID 687037); conditions: Cy5-DNA-NS3h complex fluorescence interference counterscreen
[4] = tested on: Aerobactin synthetase IucA (Klebsiella pneumoniae, hypervirulent); experiment: biochemical IucA inhibition screen of LOPAC library by absorbance (AID 1346212); conditions: IucA enzyme assay, absorbance (OD) readout; stronger effect = lower value;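 tested at 8 µM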;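 note: 100% = no compound wells and 0% = no enzyme wells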
[5] = viability loss with induced miR-34 in A549 – imaging, A549 dox-inducible miR-34, nuclei and caspase counts, primary screen (AID 1347080;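 active = compounds whose cell count with miR-34 switched on is under 0.7 times the count with it off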); conditions: A549 miR-34 inducible, Hoechst nuclei count, 48 h
[6] = blockers of cellular phospholipid synthesis – cell-based, LOPAC library, screen 4, primary screen (AID 1347384); conditions: animal cells, phospholipid biosynthesis inhibition screen; at 10 µM
[7] = galactose survival enhancers in mitochondrial complex I cybrids – cell-based, galactose medium, ATP luminescence, primary screen (AID 1645843;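 active = z-score of at least 1.8 in each of two replicates, scored against plate mean and spread of sample wells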;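 note: positive z means more ATP and so rescue of galactose-driven cybrid death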); conditions: complex I mutant cybrid cells, 72 h, stronger effect = higher value
[8] = P. berghei load reduction in hepatocytes – cell-based, HepG2, luciferase luminescence, HepG2 viability, primary screen (AID 624349; in the data active = parasite load remaining mostly below about 12%, no sharp cut-off; inactive = mostly above about 10%;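 note: 100% = mean of DMSO negative control wells on the same plate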); conditions: P. berghei liver stage in HepG2, luciferase luminescence, concentration not given here; parasite load remaining: stronger effect = lower value; viability: measured here: HepG2 viability without parasites
[9] = MELAS cybrid and Rieske KO viability enhancers – cell-based, MELAS cybrids, Rieske KO mouse fibroblasts, CellTiter-Glo, primary screen (AID 1508586;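 active = mean z-score across replicates of 1.96 or higher in either the MELAS or the Rieske mutant cell line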;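 note: z relative to plate mean and SD of compound and empty wells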); conditions: low glucose
[10] = measured here: relative caspase fold change +Dox/-Dox
[11] = measured here: total cells with miR-34 induction, stronger effect = lower value
[12] = measured here: total cells without miR-34 induction

SMILES	period change [1]	inhibition [2]	fluorescence ratio (interference) [3]	remaining activity [4]	fold change ([5]; stronger effect = lower value)	fold change [5, 10]	cell count [5, 11]	cell count [5, 12]	outcome [6]	z-score [7]	parasite load remaining [8]	viability [8]	z-score ([9]; MELAS cybrid survival, CellTiter-Glo 48 h, stronger effect = higher value)	z-score ([9]; Rieske KO mouse fibroblast survival, CellTiter-Glo 72 h)
CC(C)NC(C)Cc1ccc(I)cc1 (centres undefined)	0.04 h (inactive)	-1% (inactive)	1 (inactive)	108% (inactive)	1.08 (inactive)	0.905	10800	10000	inactive	-0.22 (inactive)	–	–	–	–
NC(=O)c1cc(N2CC2)c([N+](=O)[O-])cc1[N+](=O)[O-]	-0.165 h (inactive)	-2% (inactive)	1 (inactive)	112% (inactive)	1.03 (inactive)	1.9	4350	4220	inactive	0.09 (inactive)	–	–	–	–
CC(N)[C@H](O)c1ccc(O)c(O)c1 (some centres undefined)	-0.05 h (inactive)	0% (inactive)	1 (inactive)	122% (inactive)	0.943 (inactive)	1.34	10200	10800	inactive	-0.925 (inactive)	–	–	–	–
C#CCN[C@H](C)Cc1ccccc1	-0.015 h (inactive)	-2% (inactive)	1 (inactive)	82% (inactive)	0.962 (inactive)	1.51	9640	10000	inactive	0.54 (inactive)	–	–	–	–
CNCCc1ccc(O)c(O)c1	0 h (inactive)	-2% (inactive)	1 (inactive)	115% (inactive)	1.01 (inactive)	1.35	9960	9850	inactive	-0.945 (inactive)	–	–	–	–
C[N+](C)(C)CC#CCOC(=O)Nc1cccc(Cl)c1	0.045 h (inactive)	-2% (inactive)	1 (inactive)	123% (inactive)	0.993 (inactive)	1.89	10400	10500	inactive	-0.395 (inactive)	–	–	–	–
C[N+](C)(C)CCOC(=O)CBr	0.015 h (inactive)	-2% (inactive)	1 (inactive)	126% (inactive)	1.01 (inactive)	2.27	10100	10100	inactive	0.69 (inactive)	–	–	–	–
O=C1C=CC(=O)C=C1	-0.065 h (inactive)	0% (inactive)	1 (inactive)	109% (inactive)	1.02 (inactive)	1.65	9760	9540	inactive	0.205 (inactive)	–	–	–	–
CP(=O)(O)C1=CCNCC1	0.005 h (inactive)	-5% (inactive)	1 (inactive)	95.4% (inactive)	0.981 (inactive)	1.49	9760	9940	inactive	0.2 (inactive)	–	–	–	–
CN(C(=O)Cc1ccc(Cl)c(Cl)c1)C(CN1CCCC1)c1cccc(OCC(=O)O)c1 (centres undefined)	-0.06 h (inactive)	-4% (inactive)	1 (inactive)	103% (inactive)	1.05 (inactive)	1.11	10700	10200	inactive	0.31 (inactive)	–	–	–	–
NC(=O)COc1c(F)cc(SCCNS(=O)(=O)c2ccccc2)cc1F	-0.08 h (inactive)	-2% (inactive)	1 (inactive)	109% (inactive)	0.978 (inactive)	0.398	9150	9360	inactive	0.24 (inactive)	–	–	–	–
CCCN1CC[C@@H]2c3cc(O)ccc3CC[C@@H]21	-0.045 h (inactive)	-4% (inactive)	0.9 (inactive)	105% (inactive)	1.1 (inactive)	0.654	11000	10000	inactive	0.605 (inactive)	–	–	–	–
CCCN1CCC[C@@H](c2cccc(O)c2)C1	0.11 h (inactive)	-3% (inactive)	1 (inactive)	106% (inactive)	0.956 (inactive)	0.986	9850	10300	inactive	0.185 (inactive)	–	–	–	–
O=S1(=O)N(CCN2CC=C(c3c[nH]c4cc(F)ccc34)CC2)c2cccc3c2N1CCC3	0.13 h (inactive)	0% (inactive)	1 (inactive)	123% (inactive)	1.01 (inactive)	0.783	5470	5400	inactive	-1.29 (inactive)	–	–	–	–
CCCN1CCc2cccc3c2[C@H]1Cc1ccc(O)c(O)c1-3	0.32 h (inactive)	-3% (inactive)	1 (inactive)	109% (inactive)	1.06 (inactive)	0.965	7250	6850	inactive	-1.03 (inactive)	–	–	–	–
Nc1ccc(CCN2CCN(c3cccc(C(F)(F)F)c3)CC2)cc1	0.14 h (inactive)	-3% (inactive)	0.9 (inactive)	102% (inactive)	0.992 (inactive)	0.858	8520	8580	inactive	-0.665 (inactive)	–	–	–	–
CCCN(CCC)CCc1c[nH]c2ccc(C(N)=O)cc12	0.085 h (inactive)	0% (inactive)	1.1 (inactive)	109% (inactive)	–	–	–	–	–	–	–	–	–	–
Oc1ccc2c3c1O[C@H]1c4[nH]c5ccccc5c4C[C@@]4(O)[C@@H](C2)N(CC2CC2)CC[C@]314	–	–	–	108% (inactive)	0.934 (inactive)	1.1	8700	9320	–	-0.405 (inactive)	47.8% (inactive)	98.5%	0.24 (inactive)	0.662
